Screening data as filed in PubChem BioAssay.
Most compounds without a hit are left out; they make up all but 7.8% or so of the library.
HCV inhibitor: inhibitors of hepatitis C virus infection. Huh7.5.1 HCVcc-Cre infection, luciferase reporter, 44 h. Potency, µM (highest dose often 41.8 µM), without a hit: at the highest dose activity change, negative = inhibition, most hits filed as inhibitors. actives 3.4% (n = 340,000); active means well fitted inhibition curve with a large enough effect; inconclusive means small, poorly fitted or top-dose-only effect, or another doubt; inactive means no such curve, though single readings can be large or run the other way; further: potency means the concentration at half of the fitted maximal effect
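Whole-lifecycle infectious HCVcc-Cre system; cells 1,000/well, compound then virus (~0.5 moi) added 4 h after plating, 44 h culture. Luciferase read 15 sec following 15 min substrate incubation, room temp.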
HCMV antiviral: blocks human cytomegalovirus replication | HFF cells, HCMV-luciferase reporter, 72 h; active compounds read low | activity change, negative = inhibition, % at 57.5 µM | actives 4.5% (n = 410,000) | AID 1259415; in the data active means activity change below about -60%; inconclusive means no clear call, values can overlap the other calls; inactive means above about -39%
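HFF cells seeded 16 h at 37C, treated with compounds, infected with luciferase-reporter HCMV at MOI 1 PFU/cell; luciferase read at 72 h post infection, normalized to buffer-only and Salinomycin controls.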
VACV Venus inh: inhibitors of vaccinia virus (Venus reporter); Vaccinia virus Venus reporter expression, fluorescence; Potency, µM (series often up to 36.5 µM), inactives show at the highest dose activity change, negative = inhibition, usual class: inhibitors; actives 0.46% (n = 330,000); AID 720580; calls by dose curve; tested in A549 cells; further: potency means the concentration at half of the fitted maximal effect; nearly all actives have a fitted effect of over 30% in size
Marburg entry inh: Marburg virus entry inhibition; Marburg virus pseudotyped entry inhibition, cell reporter; actives 1.8% (n = 300,000); AID 540276; Potency, µM (series often up to 37.8 µM), without a hit: at the highest dose activity change, negative = inhibition, actives largely listed as inhibitors; calls by dose curve; tested in HEK293 cells; further: potency means the concentration at half of the fitted maximal effect
VACV mCherry inh: inhibitors of vaccinia virus infection (mCherry reporter signal) | Vaccinia virus mCherry reporter infection, fluorescence | Potency, µM (series often up to 36.5 µM), for the others: top-dose activity change, negative = inhibition, most hits filed as inhibitors | actives 0.63% (n = 310,000) | AID 720579; calls by dose curve; tested in A549 cells; further: potency means the concentration at half of the fitted maximal effect; nearly all actives have a fitted effect of over 35% in size
LASV entry inh: inhibitors of Lassa virus binding or cell entry. Lassa virus pseudotype entry inhibition, cell reporter. actives 1.2% (n = 300,000). Potency, µM (titrated, usually from 37.9 µM), for inactives: at the highest dose activity change, negative = inhibition, actives largely listed as inhibitors. AID 540256; calls by dose curve; tested in HEK293 cells; further: potency means the concentration at half of the fitted maximal effect; nearly all actives have a fitted effect of over 50% in size
The depositor's hits bear a star; i = inactive; u = inconclusive; x = not tested or not shown; [ ] = remark or other dose. On the % scale 0 is the no-effect control and ±100 the full control effect.

SMILES	HCV inhibitor	HCMV antiviral	VACV Venus inh	Marburg entry inh	VACV mCherry inh	LASV entry inh
CCN(CC)CCNc1nc(SC)nc2sc3c(c12)CCN(C)C3	u	-20	-10%	7.1µM*	u	u
CCC(=NCCc1ccccc1)c1c(O)n(C)c(=O)n(C)c1=O	8.9µM*	u	x	x	x	x
CCOC(=O)c1nc(Nc2cc(Cl)ccc2OC)c2ccccc2n1	13µM*	-70*	x	x	x	x
O=C(Nc1cccc([N+](=O)[O-])c1)N1CCN(c2ccccc2)CC1	u	-64*	-10%	-7%[46.1 µM]	-22%	-13%[46.1 µM]
CN(CCO)c1cc(Sc2nc3ccccc3s2)c2nonc2c1[N+](=O)[O-]	11µM*	-104*	x	u	x	u
Cc1cc(/C=N/n2c(COc3ccccc3)nc3ccccc3c2=O)c(O)c([N+](=O)[O-])c1	u	-63*	u	u	28µM*	u
COc1ccc(NC(=O)Nc2cc(C)cc(C)c2)cn1	-17%	-22	-16%	8%[46.1 µM]	i	9%[46.1 µM]
Cc1ccc(C)c(N2CCN(C(=O)c3cc4c(=O)oc5ccccc5c4s3)CC2)c1	x	-32	-22%	u	-25%	-1%[46.1 µM]
O=C(NCc1cccs1)c1ccc2c(c1)sc1nc(-c3ccccc3)cn12	x	x	-15%	x	-23%	10%[46.1 µM]
COc1cc(C2CC(=O)N(c3ccccc3)C3=C2C(=O)OC3)cc(OC)c1OC (stereo not given)	x	-6	3%	1%[46.1 µM]	5%	10%[46.1 µM]
Nc1ccc(N=Nc2ccccc2)c2ccccc12	-16%	35	-13%	-8%[46.1 µM]	-1%	-1%[46.1 µM]
COC(=O)c1sccc1S(=O)(=O)N(CC(=O)Nc1cc(F)ccc1F)c1ccc(C)c(C)c1	x	9	-16%	x	-10%	-42%[46.1 µM]
Cc1ccc(NC(=S)Nc2ccc3cn[nH]c3c2)cc1C	11%	-33	x	x	x	x
CCOC(=O)Cn1c(=O)oc2cc(S(=O)(=O)N3CCN(c4ccc(Cl)cc4)CC3)ccc21	x	-18	-7%	5%[46.1 µM]	-2%	11%[46.1 µM]
COc1ccc(-n2c(CNc3ccc(C)cc3)nnc2SCc2ccccc2)cc1	-6%	33	-24%	u	u	11µM*
Cc1cc(C)c(S(=O)(=O)ON2C(=O)c3ccccc3C2=O)cc1C	-1%	-81*	-1%	u	-12%	-28%
Cn1c(SCC(=O)NCc2ccccc2)nc2ccccc21	14%	-100*	-7%	21%	-7%	10%
CCCCNC(=O)N1CCN(c2ccnc3cc(Cl)ccc23)CC1	-3%	x	-22%	u	-18%	0%
COc1ccc(NC(=O)c2cccn(Cc3ccc(Cl)cc3)c2=O)c(OC)c1	x	-70*	u	x	-2%	u
COc1ccccc1CNC(=O)C(NS(=O)(=O)c1cccs1)C(C)C (stereo not given)	x	u	6%	u	2%	5%[46.1 µM]
COc1ccc(/C=N/Nc2nc(-c3cccnc3)nc3ccccc23)cc1OC	-23%	-12	4%	u	-13%	-24%[46.1 µM]
CC(C)C(=O)N[C@@H]1c2ccccc2CC[C@@H]1OCc1ccccc1	2%	-82*	0%	x	i	x
Cc1ccc(-n2nnnc2-c2cnn(-c3cccc(F)c3)c2C(F)(F)F)cc1	u	-75*	x	u	x	u
COC(=O)c1cc2c(ccn2-c2ccc(F)cc2)n1Cc1ccc(OC(C)=O)cc1	8.9µM*	-1	-29%	-1%	-8%	u
O=C(CS(=O)c1ccc(F)cc1)Nc1ccccc1Cl (stereo not given)	12%	-77*	-2%	24%[46.1 µM]	-5%	-2%
SMILES	HCV inhibitor	HCMV antiviral	VACV Venus inh	Marburg entry inh	VACV mCherry inh	LASV entry inh
COc1ccccc1C(=O)NC(=S)Nc1cccnc1Cl	11µM*	56	0%	u	-4%	u
COc1ccc2c(c1)c1c(c(=O)n(-c3ccc(C)cc3)c(=O)n1CC(=O)NCc1ccc(C)cc1)n2C	x	4	5%	x	-1%	-6%[46.1 µM]
CCOC(=O)C1(CCOc2ccccc2)CCN(Cc2ccc(OCC)c(CO)c2)CC1	14µM*	-20	x	x	x	x
COCc1cc(C)nc2sc3c(c12)NC(c1ccc(O)cc1)N(c1ccc(OC)cc1)C3=O (stereo not given)	x	-21	-11%[7.34 µM]	u	-10%[7.34 µM]	u
Cc1c(C(=O)Nc2cccnc2)oc2ccc(Br)cc12	u	51	u	5µM*	u	u
COc1ccc(-c2nnc(SCc3cc(=O)c4cc(C)cc(C)c4[nH]3)n2C)cc1	x	-66*	u	x	u	-23%[46.1 µM]
